PubChem BioAssay (Tox21)
Active and inactive are the calls of the source. A call without a number means that no potency is given here. Calls come from the whole dose curve; as a rule, active = well fitted inhibition curve with a large enough effect in the repeat runs (not every such curve was filed as active); inconclusive = weak or mixed curves; inactive = flat fitted curve, though single readings scatter.

The molecules below were run against Thyrotropin-releasing hormone receptor (Homo sapiens) (UniProt P34981) (assay: qHTS assay to identify small molecule antagonists of the thyrotropin-releasing hormone receptor (TRHR) signaling pathway (AID 1346877)). Conditions: TRHR-HEK293, TRH-induced calcium fluorescence, antagonist mode; series mostly up to 51.3 µM.
Sequence of Thyrotropin-releasing hormone receptor (Homo sapiens) (P34981 whole entry, looked up): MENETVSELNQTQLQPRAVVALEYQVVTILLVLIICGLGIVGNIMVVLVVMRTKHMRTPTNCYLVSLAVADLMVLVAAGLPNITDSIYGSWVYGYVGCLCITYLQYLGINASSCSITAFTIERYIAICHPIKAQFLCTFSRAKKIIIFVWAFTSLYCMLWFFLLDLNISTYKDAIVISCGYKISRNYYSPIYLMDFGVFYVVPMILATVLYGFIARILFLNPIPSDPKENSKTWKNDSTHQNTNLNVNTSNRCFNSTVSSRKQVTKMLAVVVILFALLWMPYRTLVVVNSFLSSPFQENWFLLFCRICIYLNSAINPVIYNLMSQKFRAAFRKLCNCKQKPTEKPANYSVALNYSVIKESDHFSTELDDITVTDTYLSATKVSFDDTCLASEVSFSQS
Text: National Center for Advancing Translational Sciences [NCATS]
NIH Chemical Genomics Center [NCGC]
U.S. Environmental Protection Agency [EPA]
National Institutes of Environmental Health Sciences [NIEHS]
National Toxicology Program [NTP]
U.S. Food and Drug Administration [FDA]
Thyrotropin-releasing hormone (TRH) receptor (TRHR) is a G-protein-coupled receptor which binds the tripeptide thyrotropin releasing hormone. TRHR is found in the brain and, when bound by TRH, acts (through phospholipase C) to increase intracellular inositol trisphosphate. It plays a crucial role in the anterior pituitary where it controls the synthesis and secretion of thyroid stimulating hormone and prolactin. The TRHR-Hek293 assay is a cell-based assay, and it has the potential to screen G protein-coupled receptors. A compound/drug can either activate (agonist) or suppress (antagonist) GPCRs that can be monitored by levels of intracellular calcium. In this assay, the Tox21 10K compound library was screened to identify potential TRHR antagonists.
Tox21 Assay Protocol Summary:
The TRHR-Hek293 cells were dispensed at 1500cells/4uL/well in 1536-well black-clear bottom plates using a Multidrop dispenser. After the assay plates were incubated at a 37 C/5% CO2 incubator for 18 hours, 4 uL of Dye-Loading Solution was added to each well. The plates were incubated at 37 C for 2 hours. For agonist mode, 23 nL of compounds dissolved in DMSO, positive controls or DMSO only was transferred to the assay plate by a pin tool. The fluorescence intensity in the plates was measured using FDSS 7000EX kinetic plate reader for 3 min at 1 sec intervals. For antagonist mode, 23 nL of compounds dissolved in DMSO, positive controls or DMSO only was transferred to the assay plate by a pin tool. After 5 min incubation at room temperature, 1 uL of TRH was added on the top of the cell/compound mixtures to achieve a final agonist concentration of 1 nM. The fluorescence intensity in the plates was measured using FDSS 7000EX kinetic plate reader for 3 min at 1 sec intervals. Each test compound was measured at 15 concentrations and in triplicates.
With `NC(=O)NC(N)=O` the Potency was “inactive”.
With `CC(COCC(C)OC(=O)c1ccccc1)OC(=O)c1ccccc1` (stereo not given) the Potency was “inactive”.
For `Cc1ccncc1`, the Potency was “inactive”.
In the case of `COC(=O)OC`, the Potency is reported as “inactive”.
With `CCn1cc(C(=O)O)c(=O)c2cc3c(cc21)OCO3` the Potency was “inactive”.
With `CCCCCCCCCCCCCC(=O)O` the Potency was “inactive”.
For `Brc1ccc(Oc2ccc(Br)cc2)cc1`, the Potency was “inactive”.
For `CC(C)c1ccc(C(C)C)cc1`, the Potency was “inactive”.
`Cc1cc(C)c(O)c(C)c1` was tested, and the Potency was “inactive”.
In the case of `O=C1OC(=O)c2c(Cl)c(Cl)c(Cl)c(Cl)c21`, the Potency is reported as “inactive”.
With `CO[Si](CCCNCCN)(OC)OC` the Potency was “inactive”.
With `C1CCCNCC1` the Potency was “inactive”.
With `COc1ccc2cc3[n+](cc2c1OC)CCc1cc2c(cc1-3)OCO2` the Potency was “inactive”.
`O=C1C(N(CO)C(=O)NCO)N(CO)C(=O)N1CO` (stereo not given) was tested, and the Potency was “inactive”.
For `CC(=O)CC(=O)N(C)C`, the Potency was “inactive”.
In the case of `CCCCC(CC)COC(=O)c1ccc(C(=O)OCC(CC)CCCC)cc1` (stereo not given), the Potency is reported as “inactive”.
With `O=C(O)C1=NN(c2ccc(S(=O)(=O)O)cc2)C(=O)C1` the Potency was “inactive”.
In the case of `CCCCCCCCC(=O)O`, the Potency is reported as “inactive”.
With `C[n+]1ccn(CCO)c1` the Potency was “inactive”.
With `NCCNCCNCCN` the Potency was “inactive”.
With `C=CC(=O)NCOCCCC` the Potency was “inactive”.
With `CCCCCC(C)=O` the Potency was “inactive”.
With `Cc1ccc(C(C)C)cc1` the Potency was “inactive”.
With `CC(=O)c1nccs1` the Potency was “inactive”.
For `Cc1ccc(C)c(S(=O)(=O)O)c1`, the Potency was “inactive”.
`CC(CN1c2ccccc2Sc2ccccc21)N(C)C` (stereo not given) was tested, and the Potency was “inactive”.
In the case of `CC(=O)C(C)C`, the Potency is reported as “inactive”.
With `NC(N)=S` the Potency was “inactive”.
For `CCc1cccc(O)c1`, the Potency was “inactive”.
For `CC(=O)OC(C)(C)C1CC=C(C)CC1` (stereo not given), the Potency was “inactive”.
For `CCOC(=O)CC(=O)OCC`, the Potency was “inactive”.
`CCCOCC(C)O` (stereo not given) was tested, and the Potency was “inactive”.
With `C=C(CC(=O)O)C(=O)O` the Potency was “inactive”.
In the case of `OCc1ccc(Cl)cc1Cl`, the Potency is reported as “inactive”.
With `Cc1cc(C)cc(O)c1` the Potency was “inactive”.
With `CC(C)(CO)CO` the Potency was “inactive”.
`COc1c2ccoc2cc2oc(=O)ccc12` was tested, and the Potency was “inactive”.
With `CC1(C)C(=O)N(Cl)C(=O)N1Cl` the Potency was “inactive”.
`COc1cc(NC(=O)CC(C)=O)c(OC)cc1Cl` was tested, and the Potency was “inactive”.
In the case of `CCCCCNCCCCC`, the Potency is reported as “inactive”.
